Activity calls are given as the source filed them.

Assay [1] deals with XIP peptide (Xip251-270) binding. Briefly: XIP fragment 251-270 binding compounds – biochemical, small-molecule microarray, fluorescence 635/667 nm, 0.1 µg/mL protein, primary screen (AID 1182). As to conditions: fluorescent protein binding, 635 nm, higher = more signal, called active from +8 up or from −8 down.
In assay [2] the test system is XIP peptide (Xip251-270). Put plainly: compounds binding XIP fragment 251-270 – biochemical, small-molecule microarray, fluorescence 635/667 nm, 0.5 µg/mL protein, primary screen (AID 1183). To be noted: fluorescence 635 nm, higher = more signal.
Assay [3] can be described thus: blood-stage malaria parasite viability loss – strain 3D7, DAPI fluorescence, 100 nL, primary screen (AID 1184).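 Further: parasites grown inside human red blood cells in medium with human serum.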 To be noted: P. falciparum 3D7 growth, 3 d, higher = more signal.
Assay [4] addresses Homeobox protein Hox-A13 (Mus musculus) (UniProt Q62424). Briefly: disruptors of Hoxa13 oligonucleotide interaction – biochemical, fluorescence polarization, labeled oligonucleotide, primary screen (AID 1185). To be noted: Hoxa13:DNA binding, 15 min, higher = more signal, called active from +8 up or from −8 down. (Polarisation of emitted light reports the rotation of a fluorescent probe.)

Chain of Homeobox protein Hox-A13 (Mus musculus) (Q62424 whole entry, looked up): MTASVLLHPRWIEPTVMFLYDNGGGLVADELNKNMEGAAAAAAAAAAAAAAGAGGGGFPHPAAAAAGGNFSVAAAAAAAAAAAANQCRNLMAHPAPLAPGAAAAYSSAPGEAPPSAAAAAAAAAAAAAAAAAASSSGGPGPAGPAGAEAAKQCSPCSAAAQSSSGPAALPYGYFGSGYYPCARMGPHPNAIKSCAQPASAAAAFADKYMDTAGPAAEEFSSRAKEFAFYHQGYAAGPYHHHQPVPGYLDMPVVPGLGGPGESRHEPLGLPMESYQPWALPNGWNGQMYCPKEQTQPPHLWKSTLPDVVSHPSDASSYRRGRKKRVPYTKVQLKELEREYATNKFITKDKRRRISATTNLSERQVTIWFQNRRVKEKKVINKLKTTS

With `CO[C@H]1COC(=O)CCC[C@H](C)[C@H](OC)COC(=O)CC=C[C@@H]1C`, the composite z-score in assay [1] is 0.239 (inactive); in assay [2], 0.0648. In addition, the z-score was -0.116 in assay [3] and -0.695 (inactive) in assay [4].

Consider `CCOC(=O)[C@H](CC(C)C)NC(=O)CCC1CC(OC(=O)NCc2ccc3c(c2)OCO3)CC2(CCCC(COC(=O)NCCc3ccc(Cl)cc3)O2)O1` (some centres not stated), for which the composite z-score in assay [1] is -0.0891 (inactive); in assay [2] it was 0.137. Further, the z-score was -1.66 in assay [3] and -6.16 (inactive) in assay [4].

As for `CON=C(C)CCN1CCCc2nc(C)c(C)cc21`, the results for the composite z-score in assay [1] and in assay [2] were -0.0879 (inactive) and 0.428, respectively. The z-score is -0.18 in assay [3] and -7.51 (inactive) in assay [4].

With `CCOC(=O)[C@H](CC(C)C)NC(=O)CCC1CC(OC(=O)NCc2ccc3c(c2)OCO3)CC2(CCCC(COC(=O)NCc3ccccc3)O2)O1` (some centres not stated), the figures for the composite z-score in assay [1] and in assay [2] were 0.117 (inactive) and 0.118, respectively. Further, the results for the z-score in assay [3] and in assay [4] were -1.79 and -6.86 (inactive), respectively.

With `CCOC(=O)[C@H](Cc1ccccc1)NC(=O)CCC1CC(OC(=O)NCc2cccc3ccccc23)CC2(CCCC(COC(=O)NCCc3ccccc3OC)O2)O1` (some centres not stated), the composite z-score in assay [1] is 0.248 (inactive); in assay [2], 0.374. Also, the figures for the z-score in assay [3] and in assay [4] were -1.95 and -0.95 (inactive), respectively.

With `CC(CCN1CCCCc2nc(C)c(C)cc21)=NO[C@@H](C)c1cc(-c2c(C)cc(C)cc2C)no1`, the composite z-score was 0.107 (inactive) in assay [1] and 0.0399 in assay [2]. Moreover, the z-score in assay [3] is -0.143; in assay [4], -2.25 (inactive).

As to `CCN1C(=O)[C@H]2[C@H]3[C@H](O)[C@H](O)CC(=NOCC(C)C)[C@H]3CC[C@H]2C1=O`, the figures for the composite z-score in assay [1] and in assay [2] were -0.583 (inactive) and -0.122, respectively. The z-score was 1.82 in assay [3] and 0.204 (inactive) in assay [4].

Turning to `O=C1[C@H]2[C@H]3[C@H](O)[C@H](O)CC(=NOC[C@@H](O)COCc4ccco4)[C@@H]3CC[C@H]2C(=O)N1Cc1ccc2c(c1)OCO2`, the composite z-score in assay [1] is -0.0588 (inactive); in assay [2], 0.265. The values for the z-score in assay [3] and in assay [4] were 1.15 and 0.263 (inactive), respectively.

With `C[C@H]1CC[C@H]2C(=O)OC(COc3ccc(C(C)(C)C)cc3)CN2[C@@H]1c1ccc(Br)cc1` (some centres not stated), the results for the composite z-score in assay [1] and in assay [2] were 0.0819 (inactive) and 0.3, respectively. Further, the figures for the z-score in assay [3] and in assay [4] were 1.52 and -3.32 (inactive), respectively.

Take `CC#CCOCCC=C1c2ccccc2[C@@H](OC)[C@@H]1C`: the results for the composite z-score in assay [1] and in assay [2] were 0.772 (inactive) and 0.0938, respectively. Besides, the z-score in assay [3] is -1.02; in assay [4] it was -3 (inactive).

With `O=C1C[C@@H](O)[C@@H](O)[C@@H]2[C@@H]3C(=O)N(C4CCCCC4)C(=O)[C@@H]3CC[C@@H]12`, the figures for the composite z-score in assay [1] and in assay [2] were -0.08 (inactive) and 0.148, respectively. Also, the z-score was 0.922 in assay [3] and 0.136 (inactive) in assay [4].

In the case of `O=C1[C@H]2[C@H]3[C@H](O)[C@H](O)CC(=NO[C@@H]4O[C@H](CO)[C@@H](O)[C@H](O)[C@H]4O)[C@@H]3CC[C@H]2C(=O)N1C[C@@H]1CCCO1`, the composite z-score was 0.357 (inactive) in assay [1] and 0.385 in assay [2]. For the same compound, the z-score in assay [3] was -1.49; in assay [4] it was -0.192 (inactive).

As for `COC(=O)[C@@H]1CC[C@H](C)[C@@H](c2ccc(Br)cc2)N1C(=O)C(F)(F)F`, the composite z-score in assay [1] is 0.0945 (inactive); in assay [2], -0.635. The z-score in assay [3] is -0.541; in assay [4] it was -0.733 (inactive).

Take `COC(=O)[C@H](C)NC(=O)CCC1CC(OC(=O)NCc2ccc3c(c2)OCO3)CC2(CCCC(COC(=O)NCCC(C)C)O2)O1` (some centres not stated): the composite z-score in assay [1] was 1.11 (inactive); in assay [2], 0.106. The figures for the z-score in assay [3] and in assay [4] were -0.489 and -6.3 (inactive), respectively.

Turning to `CCOC(=O)CCN1C(=O)[C@H]2[C@H]3[C@H](O)[C@H](O)CC(=O)[C@@H]3CC[C@H]2C1=O`, the composite z-score is 0.0603 (inactive) in assay [1] and 0.61 in assay [2]. The z-score in assay [3] is -0.0726; in assay [4], -2.98 (inactive).

On to `CO[C@@H](C1CCCCC1)[C@@H](C)[C@H](OCc1cccc(Br)c1)[C@@H](C)CO`, for which the composite z-score in assay [1] is -0.0994 (inactive); in assay [2] it was -0.0791. Moreover, the z-score was -0.254 in assay [3] and -4.53 (inactive) in assay [4].

On to `COC(=O)[C@H](C)NC(=O)CCC1CC(OC(=O)NCCc2ccc(F)cc2)CC2(CCCC(COC(=O)NCCOc3ccccc3)O2)O1` (some centres not stated), for which the composite z-score in assay [1] was 2.99 (inactive); in assay [2], 0.536. Besides, the z-score in assay [3] is -1.84; in assay [4] it was -1.1 (inactive).

For `CC(C)CON=C1C[C@@H](O)[C@@H](O)[C@@H]2[C@@H]3C(=O)N(C(C)(C)C)C(=O)[C@@H]3CC[C@@H]12`, the values for the composite z-score in assay [1] and in assay [2] were 0.0494 (inactive) and -0.295, respectively. Besides, the z-score in assay [3] is -1.62; in assay [4] it was -0.298 (inactive).

Take `O=C1[C@H]2[C@H]3[C@H](O)[C@H](O)CC(=NO[C@@H]4O[C@H](CO)[C@@H](O)[C@H](O)[C@H]4O)[C@H]3CC[C@H]2C(=O)N1c1ccc(F)cc1F`: the composite z-score in assay [1] is 0.391 (inactive); in assay [2], 0.502. Further, the z-score in assay [3] was -0.652; in assay [4], -7.01 (inactive).

Turning to `Cc1ccc2[nH]c3nc(CCCn4ccnc4-c4ccccc4)nnc3c2c1`, the composite z-score was -0.0582 (inactive) in assay [1] and 0.623 in assay [2]. In addition, the values for the z-score in assay [3] and in assay [4] were -1.09 and -0.867 (inactive), respectively.

Turning to `C[C@@H]1CC[C@H]2C(=O)O[C@@H](COc3ccc(C(C)(C)C)cc3)CN2[C@H]1c1ccc(Br)cc1`, the composite z-score in assay [1] was -0.382 (inactive); in assay [2], 0.619. Also, the values for the z-score in assay [3] and in assay [4] were 0.907 and 0.503 (inactive), respectively.

With `CC(C)[C@@H](OCc1ccccc1)[C@H](C)CON=C1[C@H]2CCn3c(=O)n(-c4ccccc4)c(=O)n3[C@H]2[C@H](O)[C@@H]2O[C@H]12`, the composite z-score in assay [1] is -0.874 (inactive); in assay [2], 0.199. The results for the z-score in assay [3] and in assay [4] were -2 and -5.16 (inactive), respectively.

On to `COC(=O)[C@H](C)NC(=O)CCC1CC(OC(=O)NCc2cccc3ccccc23)CC2(CCCC(COC(=O)NCc3cccc(C(F)(F)F)c3)O2)O1` (some centres not stated), for which the composite z-score is -0.179 (inactive) in assay [1] and 0.128 in assay [2]. For the same compound, the z-score in assay [3] was -1.74; in assay [4], -4.97 (inactive).

Values taken from PubChem BioAssay.
